Measured values reported in ChEMBL document CHEMBL3988442, “University of Dundee, Small-Polar-MMV Screening Library” (2021).
Among all 48,000 compounds or so, about 13,000 (27%) showed an effect of 50% or more. The list shows a part of the results.

What follows are compounds tested on Wolbachia pipientis (assay: Anti-Wolbachia Cell-Based Screen). Settings: 5 µM.
Type: functional
Parameters: scale not given: in the data most compounds retested in dose-response had high values
`O=C1[C@@H]2CCN(Cc3ccoc3)C[C@@H]2OCCN1c1cccnc1` was tested, and the “Percent Effect” value was 8.449%.
In the case of `O=C(NCC1CC1)[C@H]1C[C@@H]2[C@@H](C1)OCCN2Cc1cccnc1.O=C(O)C(F)(F)F.O=C(O)C(F)(F)F`, the “Percent Effect” value is reported as 13.71%.
With `Cl.O=C(C1CCCCC1)N1CC2(CCNCC2)C1` the “Percent Effect” value was -23.98%.
`Cn1cnc(S(=O)(=O)N2CC3(CCN(Cc4ccncc4)C3)C2)c1.O=C(O)C(F)(F)F.O=C(O)C(F)(F)F.O=C(O)C(F)(F)F` was tested, and the “Percent Effect” value was 100.9%.
`O=C1OCCC1N1CCN(C(=O)Cc2c[nH]c3ccccc23)CC1` (stereo not drawn) was tested, and the “Percent Effect” value was 5.817%.
`CO[C@@H]1CCN(S(=O)(=O)N(C)C)[C@@H]2CN(Cc3cccnc3)C[C@@H]21.O=C(O)C(F)(F)F.O=C(O)C(F)(F)F` was tested, and the “Percent Effect” value was -16.98%.
For `Cl.NCC1(c2cccc(Br)c2)CCOCC1`, the “Percent Effect” value was -3.113%.
With `Fc1cnc(N2CCCC3(CCN(Cc4ccsc4)C3)C2)nc1.O=C(O)C(F)(F)F.O=C(O)C(F)(F)F` (stereo not drawn) the “Percent Effect” value was -8.586%.
`CCCS(=O)(=O)N1CCOC2(CCCN(Cc3ccccn3)C2)C1.O=C(O)C(F)(F)F` (stereo not drawn) was tested, and the “Percent Effect” value was 106.1%.
In the case of `Cc1n[nH]c2c1C(c1ccsc1)SCC(=O)N2` (stereo not drawn), the “Percent Effect” value is reported as 0.06284%.
For `Cc1nn(C)c2ncc(S(=O)(=O)N3CCN4CCCC4C3)cc12` (stereo not drawn), the “Percent Effect” value was -0.5952%.
For `CC(C)N(C)C(=O)C1CCC2(CCNCC2)O1.Cl` (stereo not drawn), the “Percent Effect” value was -5.93%.
`Cc1cc(N2CCCN3CCC[C@H]3C2)n2nc(C)c(C)c2n1` was tested, and the “Percent Effect” value was 20.9%.
For `Cl.NC1(c2nc(C(F)(F)F)cc(=O)[nH]2)CCCC1`, the “Percent Effect” value was -15.07%.
In the case of `CC(C)CN1CCC2(CC(C(=O)NCc3cccnc3)=NO2)C1` (stereo not drawn), the “Percent Effect” value is reported as -7.517%.
For `CO[C@H]1COCCN(Cc2c[nH]c3ccccc23)C1`, the “Percent Effect” value was -3.317%.
With `C[C@@H]1CN(Cc2ccco2)CCN1C(=O)Cc1ccccc1F` the “Percent Effect” value was 87.95%.
With `CN(C)C[C@]12COC[C@H]1CN(Cc1ccccn1)C2.O=C(O)C(F)(F)F.O=C(O)C(F)(F)F.O=C(O)C(F)(F)F` the “Percent Effect” value was -16.37%.
With `CN1CCCC(Cc2nccnc2Cl)CC1` (stereo not drawn) the “Percent Effect” value was 111.8%.
In the case of `CCOC(=O)[C@@H]1[C@@H](c2ccccc2)CN2CCN(C(=O)C3CC3)C[C@H]12`, the “Percent Effect” value is reported as 90.7%.
With `COc1ccc2c(ccn2CCN)c1` the “Percent Effect” value was -4.94%.
In the case of `CN1C(=O)C2(CCN(Cc3nccn3C)CC2)c2ccccc21.O=C(O)C(F)(F)F`, the “Percent Effect” value is reported as -27.57%.
For `Cc1ccc(N2C[C@@H]3CN(Cc4ccoc4)CCO[C@@H]3C2)nn1.O=C(O)C(F)(F)F.O=C(O)C(F)(F)F`, the “Percent Effect” value was -36.31%.
In the case of `Cl.O=C(C1CC1)N1CC2(CCNCC2)C1`, the “Percent Effect” value is reported as -2.925%.
With `CNC(=O)[C@H]1C[C@@H]2CN(C(=O)c3ccncc3F)C[C@@H]2N1C` the “Percent Effect” value was 2.311%.
For `O=C(O)C(F)(F)F.O=C(O)C(F)(F)F.O=S(=O)(C1CC1)N1CCC2(CC1)CN(Cc1ccccn1)CCO2`, the “Percent Effect” value was 101%.
With `CC[C@H]1CN2CC[C@H]1C[C@@H]2CNC(=O)NC1CCCCC1` the “Percent Effect” value was -4.604%.
In the case of `COCCN1CCN(c2cc(OC)ncn2)Cc2ccc(C)nc21`, the “Percent Effect” value is reported as 108.6%.
